According to PubChem BioAssay:
Records with an inconclusive call do not appear. The source made the active and inactive calls.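 Rule for the calls, unless noted: active = viability increase at or above a cutoff of the median across tested compounds plus 3 SD (cut at about 8.5% in these data, passing the limit was not always enough); inconclusive = some gains above the cutoff, reason not given; inactive = the rest.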

Assays:
[1] = OD615 S. cerevisiae growth inhibition, permissive medium, pilot counter-assay, permissive growth control for S. cerevisiae lifespan shortening project (AID 705;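 active = growth inhibition above 25% in both replicates, a cutoff set 3 SD above the mean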); settings: OD615, 24 h, at 10 µM, stronger effect = higher value
[2] = Restrictive medium S. cerevisiae growth inhibition, OD615, pilot screen of yeast lifespan reduction project, restrictive growth control (AID 706;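 active = growth inhibition above a set limit, 3 SD over mean compound inhibition, in both replicates, cut at about 43% in these data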;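 note: modified DeaD lifespan yeast strain shifted to restrictive glucose medium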); settings: OD615, 48 h, at 10 µM, stronger effect = higher value
[3] = viability gain of MRP-1-high H69AR cells under doxorubicin, pilot screen, MRP-1 activator project, CellTiter-Glo, duplicate (AID 807); settings: H69AR viability with doxorubicin, CellTiter-Glo luminescence; at 10 µM; stronger effect = higher value;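 note: compound pretreatment 18-22 h then 72 h combined with doxorubicin; 0% = doxorubicin alone and 100% = vehicle without doxorubicin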
[4] = growth suppression of beta-catenin knockout HCT116, pilot screen, human colon tumor cells (AID 823;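 active = cell viability at or below a set limit in both duplicate runs, the limit being the all-compound median minus 4 SD, cut at about 23% in these data, passing the limit was not always enough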;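 note: 0% = wells killed by 20 µM Hyamine and 100% = untreated DMSO cell wells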); settings: CellTiter-Glo, 60 h, at 10 µM, stronger effect = lower value
[5] = growth suppression of PTEN-deleted HCT116, pilot screen, cell-based, HCT116 clonal line, CellTiter-Glo (AID 824;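 active = viability at or below 27.92% in each of two runs, the all-compound median minus 4 SD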;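 note: 0% = 20 µM Hyamine control and 100% = vehicle cell control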); settings: 60 h, at 10 µM, stronger effect = lower value
[6] = inhibitors of the yeast RAM network, pilot screen, dse1pr::URA3 reporter, 5-FOA selection (AID 869;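 active = inhibition over a set limit, the all-compound mean plus 3 SD, in both replicate runs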;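 note: 0% = DMSO wells with no growth and 100% = 10 µM 1-NA-PP1 with full growth; RAM network block rescues cells from 5-FOA so hits raise OD615 growth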); settings: S. cerevisiae dse1pr::URA3 5-FOA growth, OD615, 2 d, at 10 µM, stronger effect = higher value
[7] = RAM signaling pathway blockade in yeast – S. cerevisiae, Pdr1DBD-CYC8 efflux-inhibited sensitized strain, primary screen (AID 1298;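 active = RAM network inhibition above 8.4% in each of two replicates, 3 SD over the compound average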;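 note: 0% = DMSO untreated cells without growth and 100% = 10 µM 1-NA-PP1 full growth; higher means more yeast growth rescued from 5-FOA killing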); settings: S. cerevisiae cbk1-as DSE1-URA3 strain, 5-FOA growth OD615, 2 d; at 50 µM; stronger effect = higher value
[8] = molecular target: Pantothenate synthetase (Mycobacterium tuberculosis (strain ATCC 25618 / H37Rv)) (UniProt P9WIL5); test: Recombinant Mtb pantothenate synthetase (PanC) inhibitors, coupled enzyme, confirmatory (AID 375; call rule not given here;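 note: 0% = full reaction with vehicle and 100% = no enzyme background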); settings: coupled enzyme assay; at 10 µM, stronger effect = higher value
Chain of Pantothenate synthetase (Mycobacterium tuberculosis (strain ATCC 25618 / H37Rv)) (P9WIL5 whole entry, looked up): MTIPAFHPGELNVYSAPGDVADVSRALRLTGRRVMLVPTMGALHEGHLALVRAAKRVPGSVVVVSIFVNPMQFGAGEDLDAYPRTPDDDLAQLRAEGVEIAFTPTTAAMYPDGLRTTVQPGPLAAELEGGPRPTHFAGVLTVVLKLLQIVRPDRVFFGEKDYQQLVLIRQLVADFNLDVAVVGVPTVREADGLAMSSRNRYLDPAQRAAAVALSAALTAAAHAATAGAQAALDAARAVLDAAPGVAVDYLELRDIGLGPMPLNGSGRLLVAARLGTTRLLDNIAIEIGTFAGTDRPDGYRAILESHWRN

[9] = reducers of endogenous Her2 protein level, primary screen, SKBR3 breast tumor cells, AlphaScreen, ATP viability (AID 461;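 active = Her2 level under about 52% in both replicate screens, with viability over 70% of control, limit read from the data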;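 for Her2 level: lower value means less Her2 protein in the cells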;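 for viability: percent of carrier control wells set as 100% viability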); settings: 18-24 h, measured here: SKBR3 viability, ATP luminescence, at 10 µM
[10] = molecular target: Receptor tyrosine-protein kinase erbB-2 (Homo sapiens) (UniProt P04626); test: as above; settings: 18-24 h, at 10 µM, stronger effect = lower value
Chain of Receptor tyrosine-protein kinase erbB-2 (Homo sapiens) (P04626 whole entry, looked up): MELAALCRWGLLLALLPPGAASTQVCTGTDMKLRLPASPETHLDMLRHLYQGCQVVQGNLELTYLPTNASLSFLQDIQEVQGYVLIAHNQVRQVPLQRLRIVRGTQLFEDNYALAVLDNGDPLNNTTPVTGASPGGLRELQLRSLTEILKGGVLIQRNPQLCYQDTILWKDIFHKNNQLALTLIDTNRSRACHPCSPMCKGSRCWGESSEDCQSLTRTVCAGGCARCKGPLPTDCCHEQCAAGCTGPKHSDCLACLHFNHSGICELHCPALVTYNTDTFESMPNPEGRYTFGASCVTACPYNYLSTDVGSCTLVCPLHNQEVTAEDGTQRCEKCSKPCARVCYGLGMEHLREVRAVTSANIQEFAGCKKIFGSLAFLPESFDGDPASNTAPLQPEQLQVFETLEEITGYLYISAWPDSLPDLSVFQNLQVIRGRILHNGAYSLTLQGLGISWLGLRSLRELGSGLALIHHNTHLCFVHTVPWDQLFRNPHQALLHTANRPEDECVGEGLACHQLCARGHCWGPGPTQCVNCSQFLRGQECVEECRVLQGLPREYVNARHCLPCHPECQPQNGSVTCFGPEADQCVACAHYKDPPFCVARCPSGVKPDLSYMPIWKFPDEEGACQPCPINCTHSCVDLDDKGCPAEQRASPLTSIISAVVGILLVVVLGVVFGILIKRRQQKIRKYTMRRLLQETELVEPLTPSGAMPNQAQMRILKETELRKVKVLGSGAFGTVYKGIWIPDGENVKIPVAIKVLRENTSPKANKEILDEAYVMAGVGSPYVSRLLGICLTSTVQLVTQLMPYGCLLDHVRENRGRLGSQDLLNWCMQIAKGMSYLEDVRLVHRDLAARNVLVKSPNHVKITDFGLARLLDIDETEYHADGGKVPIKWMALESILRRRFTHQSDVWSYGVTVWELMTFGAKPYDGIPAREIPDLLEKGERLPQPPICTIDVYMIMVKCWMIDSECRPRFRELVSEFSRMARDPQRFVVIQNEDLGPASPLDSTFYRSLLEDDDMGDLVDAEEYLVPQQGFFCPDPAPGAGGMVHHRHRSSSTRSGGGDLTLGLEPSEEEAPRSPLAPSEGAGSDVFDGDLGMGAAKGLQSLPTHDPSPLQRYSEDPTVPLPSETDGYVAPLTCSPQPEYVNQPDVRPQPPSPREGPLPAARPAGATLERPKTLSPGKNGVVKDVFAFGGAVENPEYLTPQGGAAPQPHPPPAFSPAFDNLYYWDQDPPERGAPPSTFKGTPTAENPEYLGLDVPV

[11] = SK-BR-3 cell growth inhibitors, pilot screen, 24 h, human (AID 572;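 active = viability at or below 10% of carrier control in both of two separate runs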;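 note: compound exposure lasted between 18 and 24 h rather than exactly 24 h; 100% = carrier-treated control wells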); settings: SK-BR-3 viability, CellTiter-Glo luminescence, at 10 µM, stronger effect = lower value
[12] = HUVEC growth inhibition – cell-based, human, primary screen (AID 575;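 active = viability at or below 30% in both replicate assays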;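 note: 100% = median of untreated cell wells with 0.1% DMSO on each plate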); settings: HUVEC proliferation, CellTiter-Glo luminescence, 72 h; at 10 µM; stronger effect = lower value
[13] = growth inhibitors of H69AR lung tumor, primary screen, human, duplicate replicates (AID 580;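 active = viability at or under a set limit in both replicates, limit being median viability minus 3 SD, cut at about 48% in these data, passing the limit was not always enough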;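 note: 100% = mean luminescence of untreated wells and 0% = no signal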); settings: H69AR lung tumor cells viability, ATP luminescence, 72 h; at 10 µM; stronger effect = lower value
[14] = reversal of MRP1-mediated doxorubicin resistance, pilot screen, H69AR cells, doxorubicin co-treatment (AID 601;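 active = viability loss from added drug above about 55%, and viability with drug at most 40%, in both replicates, limit read from the data, passing the limit was not always enough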); settings: CellTiter-Glo, 72 h, at 10 µM; for differential viability (reversal): stronger effect = higher value
[15] = 384-well plate pilot, post-Golgi transport modulator project, inhibition of yeast transport mutant growth (AID 636; in the data active = inhibition above about 31%); settings: absorbance 615 nm, about 18 h, stronger effect = higher value
[16] = growth suppression of yeast trafficking mutant, preliminary HTS, modulators of trafficking downstream of Golgi apparatus project, 1536-format plate, OD 615 nm (AID 637; in the data active = inhibition above about 30%); settings: yeast transport mutant growth, absorbance 615 nm, 18 h; stronger effect = higher value
[17] = H69AR cells + 2 uM doxorubicin, measured here: viability with 2 uM doxorubicin, stronger effect = lower value
[18] = H69AR cells, compound alone cytotoxicity

COc1cccc(OCC(=O)N2CCN(C)CC2)c1
growth inhibition [1]: 5.64% (inactive)
growth inhibition [2]: 11.5% (inactive)
viability increase [3]: 0.31% (inactive)
viability [4]: 99.8% (inactive)
viability [5]: 102% (inactive)
inhibition [6]: 0.505% (inactive)
RAM network inhibition [7]: 0.31% (inactive)

CCc1ccc(OCCCN=C(C)c2c(O)n(C)c(=O)n(C)c2=O)cc1
inhibition [8]: 0% (inactive)
viability [9]: 92%
Her2 level [10]: 85.5% (inactive)
viability [11]: 92% (inactive)
viability [12]: 77.7% (inactive)
viability [13]: 85.1% (inactive)
differential viability (reversal) ([14]; H69AR cells + 2 uM doxorubicin): 1.31% (inactive)
viability [14, 17]: 83.8%
viability [14, 18]: 85.1%
inhibition [15]: -1.95% (inactive)
inhibition [16]: 1.83% (inactive)
growth inhibition [1]: -6.49% (inactive)
growth inhibition [2]: -4.79% (inactive)
viability increase [3]: 0.23% (inactive)
viability [4]: 77.3% (inactive)
viability [5]: 80.8% (inactive)
inhibition [6]: 0.12% (inactive)
RAM network inhibition [7]: -0.72% (inactive)

O=P(OCC(F)(F)C(F)F)(N1CCCCC1)N1CCCCC1
inhibition [8]: 3% (inactive)
viability [9]: 104%
Her2 level [10]: 108% (inactive)
viability [11]: 104% (inactive)
viability [12]: 106% (inactive)
viability [13]: 117% (inactive)
differential viability (reversal) ([14]; H69AR cells + 2 uM doxorubicin): 17.1% (inactive)
viability [14, 17]: 99.9%
viability [14, 18]: 117%
inhibition [15]: 2.67% (inactive)
inhibition [16]: -7.9% (inactive)
growth inhibition [1]: -8.86% (inactive)
growth inhibition [2]: -5.09% (inactive)
viability increase [3]: -0.61% (inactive)
viability [4]: 89% (inactive)
viability [5]: 95.5% (inactive)
inhibition [6]: 0.595% (inactive)
RAM network inhibition [7]: 3.2% (inactive)

C=CCOC(=O)COc1cc(C)cc2oc(=O)c3c(c12)CCC3
inhibition [8]: 1% (inactive)
viability [11]: 81% (inactive)
viability [12]: 97.2% (inactive)
viability [13]: 84.4% (inactive)
differential viability (reversal) ([14]; H69AR cells + 2 uM doxorubicin): -2.28% (inactive)
viability [14, 17]: 86.7%
viability [14, 18]: 84.4%
inhibition [15]: -5.73% (inactive)
inhibition [16]: -0.73% (inactive)
growth inhibition [1]: -7.89% (inactive)
growth inhibition [2]: -2.46% (inactive)
viability increase [3]: -0.23% (inactive)
viability [4]: 90.7% (inactive)
viability [5]: 99.4% (inactive)
inhibition [6]: 1.63% (inactive)
RAM network inhibition [7]: 6.89% (inactive)
